Yeast superoxide – yeast age-related superoxide inhibition as caloric restriction mimetic; 330,000 tested, 0.18% active; S. cerevisiae aged cells, superoxide DHE fluorescence; stronger effect = lower value; superoxide response (% of plate mean), % at 10 µM;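 active = superoxide response under a set limit, about three screen SD below normal, cut at about 65% in these data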;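 also: yeast aged for seven days with compound at 30 °C before DHE staining; 100% = average MFI of all compound-treated wells on the plate with controls excluded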
HTR5A inv ag – inverse agonist of human HTR5A in OPRM1-OPRD1 counter-screen; P47898; HTR5A cell line, luminescence, inverse agonism; inhibition, % at 9.3 µM; 340,000 tested, 0.083% active; AID 504634; in the data active = inhibition mostly above about 23%, no sharp cut-off; inactive = mostly below about 18%;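 also: 0% = cells with DMSO and 100% = no-cell wells with DMSO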
HTR5A ag ctr – HTR5A agonism, opioid heterodimer counter-screen; P47898; HTR5A agonist assay, luminescence, cell-based; activation, % at 9.3 µM; 340,000 tested, 0.61% active; AID 504692; in the data active = activation mostly above about 9.5%, no sharp cut-off; inactive = mostly below about 7.6%;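 also: 0% = cells with vehicle only and 100% = reference agonist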
PvdQ inh – blocks Pseudomonas aeruginosa PvdQ acylase activity; 340,000 tested, 0.063% active; inhibition, % at 10 µM; purified PvdQ acylase, fluorescence plate reader; AID 488965; in the data active = inhibition above about 30%, passing the limit was not always enough;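 also: 0% = vehicle neutral wells and 100% = reference inhibitor wells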
MOR-DOR inv ag – mu-delta opioid heterodimer inverse agonism. cell-based MOR-DOR heterodimer luminescence. inhibition, % at 9.3 µM. 340,000 tested, 0.21% active. AID 504357; in the data active = inhibition above about 22%, passing the limit was not always enough;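 also: 0% = cells with DMSO and 100% = wells without cells with DMSO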
Target sequence (P35372 whole entry, looked up): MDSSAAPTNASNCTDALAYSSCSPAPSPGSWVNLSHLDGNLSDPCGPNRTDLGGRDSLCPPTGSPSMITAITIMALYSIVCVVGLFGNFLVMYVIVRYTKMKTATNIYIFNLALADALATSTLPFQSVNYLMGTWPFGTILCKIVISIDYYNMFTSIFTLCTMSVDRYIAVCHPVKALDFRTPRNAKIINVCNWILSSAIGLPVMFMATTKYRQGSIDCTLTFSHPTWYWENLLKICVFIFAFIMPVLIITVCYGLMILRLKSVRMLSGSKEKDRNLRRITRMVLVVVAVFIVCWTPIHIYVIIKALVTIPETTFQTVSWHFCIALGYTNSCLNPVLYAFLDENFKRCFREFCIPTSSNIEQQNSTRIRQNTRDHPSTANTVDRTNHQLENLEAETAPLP
Target sequence (P41143 whole entry, looked up): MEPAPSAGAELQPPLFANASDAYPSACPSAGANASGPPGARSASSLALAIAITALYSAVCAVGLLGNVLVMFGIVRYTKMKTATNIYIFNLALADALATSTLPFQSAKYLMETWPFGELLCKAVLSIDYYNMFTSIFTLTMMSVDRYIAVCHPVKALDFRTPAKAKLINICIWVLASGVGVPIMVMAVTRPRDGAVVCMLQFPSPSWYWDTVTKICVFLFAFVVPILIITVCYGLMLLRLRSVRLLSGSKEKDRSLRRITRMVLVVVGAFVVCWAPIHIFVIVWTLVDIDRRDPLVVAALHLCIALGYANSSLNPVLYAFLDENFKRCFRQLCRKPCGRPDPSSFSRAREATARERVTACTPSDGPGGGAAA
OPRM1-OPRD1 ag – agonists of human mu-delta opioid receptor heterodimerization. P35372+P41143. cells, OPRM1-OPRD1 heterodimerization, luminescence. activation, % at 9.3 µM. 340,000 tested, 0.3% active. AID 504326; in the data active = activation above about 18%;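 also: 0% = vehicle-treated cells and 100% = reference agonist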
An asterisk follows results filed as active; · = no result given. Shown are actives, neighbours in structure and some others; about 1.3% of the full set was active somewhere.

SMILES	Yeast superoxide	HTR5A inv ag	HTR5A ag ctr	PvdQ inh	MOR-DOR inv ag	OPRM1-OPRD1 ag
Cc1cc(-n2c(SCC(=O)Nc3ccc(F)c(F)c3)nc3n[nH]c(C)c3c2=N)ccc1Cl	101	-40	9.8*	-13	-34	6
O=C(COC(=O)c1ccc(Br)cc1)NCc1ccccc1	98	-4	0	-6	5	-1
Cc1ccc(SCCC(=O)Nc2ccccc2Br)cc1	72	-6	-1	-12	-22	4
COc1c(F)c(F)c(C(=O)Nc2ccc(N3CCN(Cc4ccccc4)CC3)cc2)c(F)c1F	96	-40	9.8*	-14	-30	5
CC(C)Oc1ccc(C(=O)Nc2cc(S(=O)(=O)N3CCOCC3)ccc2N2CCOCC2)cc1	·	-14	6	-3	14	-3
COc1ccc(/C(C)=N/NS(=O)(=O)c2cc(C)ccc2C)c(OC)c1	96	-38	13*	2	-17	3
COC(=O)/C(=N/Nc1ccc(C)cc1)N1CCCc2ccccc21	63*	13	-5	0	-34	5
CC(=O)Nc1ccc(Nc2nc3ccccc3nc2NS(=O)(=O)c2ccccc2)cc1	101	13	12*	1	12	-2
Cc1cc(NC(=O)c2ccc([N+](=O)[O-])cc2Cl)no1	104	8	-2	40*	-18	4
O=C(COC(=O)/C=C/c1ccccc1)NNC(=O)c1ccccc1F	·	18	-7	-14	-2	0
Cc1ccc(NC(=O)/C=N/OCC(=O)NCc2ccccc2Cl)cc1	92	-40	14*	-17	10	-2
O=C(CCCCCn1c(=S)[nH]c2ccc(N3CCOCC3)cc2c1=O)NCc1ccc(Cl)cc1	98	-35	13*	-17	-11	2
CCN1CCN(c2ccc(S(=O)(=O)N3CCCCC3)cc2NC(=O)c2cccc(C(F)(F)F)c2)CC1	101	2	-2	8	6	-1
Cc1cc(C)cc(NC(=O)COC(=O)CCn2c(C)csc2=O)c1	107	6	-1	-13	18	-5
CC(NC(=O)c1ccc2ccccc2n1)c1ccccc1 (stereo unspecified)	108	-53	5	-20	-2	0
O=c1c2ccccc2cnn1CCOc1cccc(Br)c1	96	2	-1	-5	-17	3
CCc1cc2c(COC(=O)c3cccc(NS(C)(=O)=O)c3)cc(=O)oc2cc1O	93	-16	12*	-18	-86	10
Cc1nc2ccccc2c(=O)n1CCN1CCOCC1	98	8	1	-18	14	-3
C[C@H](CO)N1C[C@H](C)[C@@H](CN(C)C(=O)Nc2ccc(C(F)(F)F)cc2)Oc2ccc(NC(=O)CCC(F)(F)F)cc2C1=O	122	9	3	10	11	-2
Cc1ccc2c(c1)c1c3n2CCN(C(=O)CN2CCN(C)CC2)C3CCC1 (stereo unspecified)	97	-4	9.1*	-12	4	-1
COC(=O)NCC(c1cccnc1)N1CCN(c2ccccc2)CC1 (stereo unspecified)	103	-9	-2	13	6	-1
CCCS(=O)(=O)N1CCCC(C(=O)NCCCN2CCN(c3ccc(F)cc3)CC2)C1 (stereo unspecified)	104	-21	11*	3	-7	1
COc1cc(C(=O)O)cc(Br)c1OC1CCCC1	102	-3	11*	10	3	-1
O=C1C(=O)N(CCN2CCOCC2)C(c2ccccn2)/C1=C(/O)c1ccccc1 (stereo unspecified)	98	-42	12*	-12	11	-2
Cc1ccc(O)c(NC(=O)c2cc(-c3cccs3)on2)c1	113	13	0	-7	-28	4
SMILES	Yeast superoxide	HTR5A inv ag	HTR5A ag ctr	PvdQ inh	MOR-DOR inv ag	OPRM1-OPRD1 ag
O=C(Cc1ccccc1)NCCc1ccc(Cl)cc1Cl	127	-2	1	-11	5	-1
Cc1ccc(N2CCN(CC(O)COC3CCCCC3)CC2)cc1 (stereo unspecified)	103	8	10*	-8	10	-2
CSCCC(NC(=O)/C(=C/c1ccco1)NC(=O)c1ccc(Br)o1)C(=O)O (stereo unspecified)	91	10	-3	-26	8	-2
Cc1ccc(S(=O)(=O)N2CCN(C(=O)CSc3ncn[nH]3)CC2)cc1	100	10	-4	-23	4	-1
O=C(NCc1ccc(F)cc1)C1CCC(CNS(=O)(=O)c2cccs2)CC1 (stereo unspecified)	101	-23	14*	8	-26	4
Cc1cc(NC(=O)c2ccc(COc3ccccc3Cl)o2)no1	113	-12	9.7*	-21	-15	3

Assay outcomes (PubChem BioAssay)
